Source: ChEMBL document CHEMBL3988442, “University of Dundee, Small-Polar-MMV Screening Library” (2021)
Hit rate of the full screen: of about 38,000 compounds, about 1,200 (3.2%) showed an effect of 50% or more. The median lay at about -58%. What follows is part of a selection rich in strong results, with near analogues and random picks from the rest.

System: Plasmodium falciparum
Assay: Calibr Malaria Delayed Death Assay SOP
Assay type: functional, organism-based
Parameters: scale not given: in the data most compounds retested in dose-response had high values
Details: concentration 4.99e-06 (unit not given; other assays of the set use mol/L)

SMILES | Percent Effect
COc1ccccc1C(=O)NC(c1ccccn1)[C@H]1CC[C@H](CN)CC1 (stereo partly drawn) | -2.636%
Cc1noc(C)c1CNC1CCN(c2ccccc2OC(F)F)C1 (stereo not drawn) | 63.44%
CC(C)(C(=O)NCC1CCN(Cc2cccnc2)C1)c1ccccc1 (stereo not drawn) | 51.87%
Cc1oc(-c2cccc(F)c2F)nc1CN(C)CCO | -89.89%
O=C(O)C(F)(F)F.O=C(c1ccccn1)N1C[C@H]2CCC[C@@]2(COCC2CCOCC2)C1 | -43.42%
C[C@@H]1CN(C(=O)C2CCS(=O)(=O)CC2)C[C@@]1(O)C1CC1 | -43.61%
CC(=O)NC1CCCN(C(=O)NCc2cccnc2N(C)C)C1 (stereo not drawn) | -14.71%
CC1=N[C@@]2(CC[C@@H]3CN(CC(=O)N(C)C)C[C@@H]32)C(=O)N1CC1CC1.O=C(O)C(F)(F)F | -113.5%
CCOC(=O)N[C@H]1C[C@@H](C(=O)NCCc2cccc(Cl)c2)N(C)C1 | -112.6%
COCC(O)CN(C)c1ccnc2ccc(Cl)cc12 (stereo not drawn) | -46.57%
NC(=O)CN1CCC(NCc2cc(C(F)(F)F)ccc2Cl)CC1 | -47.52%
OC1CCN(c2ccnc(NCCc3ccccc3Cl)n2)CC1 | -52.91%
O=C(O)C(F)(F)F.O=C(O)C(F)(F)F.c1cnc(N2CCCC3(CCN(CC4CC4)C3)C2)nc1 (stereo not drawn) | 59.09%
CN1CCN(Cc2ccccc2CNC(=O)c2ccc(Cl)cc2F)CC1 | 76.33%
CC(C)c1ccc(NC(=O)c2ncc(C(N)=O)cc2Cl)cc1 | -172.5%
CC(C)Oc1cccc(CN2CCC(C(C)N3CCOCC3)CC2)c1 (stereo not drawn) | 55.35%
CN(C)[C@H]1CCCCN(Cc2cnc(NCc3ccccc3)nc2)C1 | -25.46%
CN1CCN(C2CCN(CCOc3ccccc3F)CC2)C1=O | -15.81%
COc1ccc(F)c(-c2cc(C)nc(N)n2)c1 | -22.79%
CCS(=O)(=O)N1CCc2cc(C(=O)N(C)C)c(NCC3CC3)nc2CC1 | -99.83%
CCC(CNC(=O)COC)Oc1cccc(F)c1 (stereo not drawn) | -58.01%
CC(=O)N(C)C(c1cccc(F)c1)c1ccccn1 (stereo not drawn) | -75.26%
CCCNC(=O)CCNc1cncc(-n2nc(C)cc2C)n1 | -96.17%
O=C(COc1ccc(Cl)cc1)N1CCOCC1c1ncon1 (stereo not drawn) | -73.82%
CCOc1ccc2[nH]c(=O)c(CN3CCN(S(N)(=O)=O)CC3)cc2c1 | -148.7%

SMILES | Percent Effect
Cc1nc2ccccc2n1Cc1cc(C(=O)N(C)C2CCOC2)n[nH]1 (stereo not drawn) | -89.66%
O=C1CCN(C(=O)CCc2ccc(Cl)cc2Cl)CCN1 | -159.9%
CCN1CCN(c2ccc(F)cc2C(C)NCc2noc(C)n2)CC1 (stereo not drawn) | 52.85%
CCN(CC)C(=O)C1CCN(c2ccc(Cl)cc2C#N)CC1 | -152.7%
CN(Cc1cncnc1)[C@@H]1CN(Cc2ccco2)C[C@@H]2CCCO[C@@H]21.O=C(O)C(F)(F)F.O=C(O)C(F)(F)F | -10.65%
CS(=O)(=O)N1C[C@@H]2COC[C@]2(COCC(=O)N2CCCC2)C1 | -14.15%
CCNC(=O)c1ccnc(CC2COc3c(cccc3OC)C2)c1 (stereo not drawn) | -85.49%
Fc1cnc(N2CCCC3(CN(Cc4cccs4)CCO3)C2)nc1.O=C(O)C(F)(F)F (stereo not drawn) | -85.22%
CCc1ccc2nc(NCCOCCO)cc(C)c2c1 | -140.8%
c1cc(-c2cn3nccc3nc2C2CCCCC2)nc(N2CCCC2)n1 | -1.044%
CN1CCNC(=O)C12CCN(Cc1ccco1)CC2.O=C(O)C(F)(F)F.O=C(O)C(F)(F)F | -34.77%
CCOc1ccccc1CN(CC)Cc1ccc(S(C)(=O)=O)cc1 | -21.06%
CN1CCC2(CC1)OC(C(=O)NCc1cccnc1)Cn1ccnc12 (stereo not drawn) | -146%
O=C(Cc1ccccc1Cl)NCC1CCN(Cc2ccsc2)CC1 | 33.59%
CN(C)c1cc(CNC(=O)c2n[nH]c(=O)c3ccccc23)ccn1 | -121.9%
CN(Cc1cccc(F)c1)C1CCN(CCc2ccccn2)CC1 | -78.69%
CC(C)[C@@H](N)C(=O)NCc1cccnc1N1CCc2ccccc2C1 | 28.21%
CCC(=O)N1CCC2(CC1)CC(NC(=O)N(C)C)c1cc(C)ccc12 (stereo not drawn) | -96.24%
Cc1cccc(CN2CCOCC3(CCN(C4CCOCC4)C3)C2)c1.O=C(O)C(F)(F)F.O=C(O)C(F)(F)F (stereo not drawn) | 78%
COCCNC(=O)Cn1cc2c(n1)c(C)nn2C | -119.4%
CN(C)CCN1CCC(CNCc2c[nH]nc2C(C)(C)C)CC1 | -18.94%
CN(C)c1ccccc1CN1CCCCC1CNS(C)(=O)=O (stereo not drawn) | 58.92%
CC(C)Cc1nc(OCC(=O)O)c(C#N)c2c1CCCC2 | -37.32%
O=C(Nc1cnc(Oc2ccccc2)nc1)C1CC1 | -34.92%
COC(=O)c1cnn(-c2cc(Oc3cccc(C)c3)ncn2)c1N | -10.04%

SMILES | Percent Effect
COCCNCC1(O)CCCN(Cc2ccc(F)c(F)c2)C1=O (stereo not drawn) | 23.01%
O=C(NCCCNC(=O)c1ccccc1)Nc1ccc(F)cc1F | -135.1%
CC(=O)N1[C@H](Cn2cncn2)C[C@@H]2CN(CC3CC3)CC[C@@H]21.O=C(O)C(F)(F)F | -11.44%
CCN1C[C@H]2[C@@H](C1)N(S(=O)(=O)c1ccccc1)CC[C@H]2OC.O=C(O)C(F)(F)F | 60.81%
CC(C(N)=O)N(C)Cc1ccccc1C(F)(F)F (stereo not drawn) | -7.943%
CN(C)C(=O)CO[C@H]1CN(Cc2ccc3c(c2)OCO3)[C@@H]2COC[C@H]12.O=C(O)C(F)(F)F | -65.25%
CN(CC1(CO)CCCC1)C(=O)c1cc(COc2ccccc2F)[nH]n1 | -12.3%
CSCc1cc(F)ccc1CNCc1ncc[nH]1 | -2.338%
Cn1ccnc1CN1CCC(Cn2cc(-c3ccncc3)nn2)CC1 | -74.11%
CC1CCN(CCCNS(=O)(=O)c2cc(F)cc(F)c2)CC1.Cl | 61.9%
CO[C@H]1CCN(Cc2c(C)noc2C)[C@@H]2CN(Cc3ccncc3)C[C@H]12.O=C(O)C(F)(F)F.O=C(O)C(F)(F)F.O=C(O)C(F)(F)F | -5.39%
CC(C)(C)c1cc2ncn(CCCN3CCCCC3CO)c(=O)c2s1 (stereo not drawn) | -23.08%
c1ccc(C2CN(C3CC3)CC3(CCN(Cc4cscn4)CC3)C2)cc1 (stereo not drawn) | 80.59%
Cc1ncc(CNCC(C)O)c2cc(C(=O)c3ccc(Br)cc3)oc12.Cl (stereo not drawn) | 8.12%
COc1ccc(F)cc1CN1CCCC(c2cc(C(N)=O)[nH]n2)C1 (stereo not drawn) | -17.41%
CC(C)c1nccc(-c2nccn2CCS(C)(=O)=O)n1 | -2.25%
Cc1cc(C)cc(CN2CCN(Cc3cc(C#N)n(C)c3)CC2=O)c1 | 14.32%
COc1ccc2c(c1)C(NCCc1c(C)noc1C)CCCO2 (stereo not drawn) | 29.88%
CNC(=O)NCC1CCC2(CCN(C(=O)c3ccccn3)CC2)CO1.O=C(O)C(F)(F)F (stereo not drawn) | -170.4%
COCCN1CCC(CNC(=O)c2cc(Cl)c[nH]2)CC1 | -1.799%
CCc1nc2n(n1)CC(NCc1noc(-c3ccc(C)cc3)n1)CC2 (stereo not drawn) | -102.8%
CN1C(=O)CC[C@]12CC[C@@H](NC(=O)NCc1cccnc1)CC2.O=C(O)C(F)(F)F | -78.37%
CN1CCN(Cc2ccccc2CNC(=O)c2cc(Cl)ccc2F)CC1 | 65.2%
CCOc1ccc(C(=O)N2CCCCC2Cn2nc(C)cc2C)cn1 (stereo not drawn) | -93.63%
CN(Cc1cc(Br)cn1C)C(=O)c1cccnc1 | -12.65%

SMILES | Percent Effect
CC(C)CNC(=O)CN(Cc1ccc(F)cc1)S(C)(=O)=O | -57.65%
CN(CCO)Cc1cc(Cl)ccc1OCC(O)CN1CCCCCC1 (stereo not drawn) | 81.18%
Cc1cc(C)n(CC2CN(CC3CCCC3)CCO2)n1 (stereo not drawn) | -35.36%
COC(=O)CNC(=O)CCCn1cnc2ccccc2c1=O | -30.86%
Cc1ccc(C)c(-n2ccc3nc(N4CCCC4)ncc3c2=O)c1 | -31.4%
CN(C)C1Cc2ccccc2N(S(=O)(=O)c2cccc(C#N)c2)C1 (stereo not drawn) | 75.93%
CCOCCCNCc1cc2c(C)cc(C)cc2n2c(=O)n(C)nc12 | -70.5%
CNS(=O)(=O)c1cccc(C(C)NCc2ccsc2)c1 (stereo not drawn) | 66.25%
CC(C)CN(C(=O)Nc1cccnc1)C1CC1 | -3.552%
CCC(C)N1CCc2nc(N3CCCC3)nc(NC(C)C)c2C1 (stereo not drawn) | 77.92%
Cc1cnc2c(c1NCc1cccs1)c(=O)n(C)c(=O)n2C | 3.342%
COc1cc(C(C)NCc2scnc2C)ccc1SC(F)F (stereo not drawn) | 16.99%
COc1ccc(CCNCc2ccco2)cc1OC | 3.158%
Cc1ccc(NC(C(N)=O)c2ccc(F)cc2)cc1 (stereo not drawn) | -42.35%
Cn1nnc2c1C(COCC1CC1)CN(C(=O)Cc1cccs1)C2 (stereo not drawn) | -35.42%
CC(=O)Nc1ccc2nc(CN(C)Cc3noc(C)n3)ccc2c1 | -81.21%
CCCN(CCn1c(=O)oc2ccccc21)CC1CC1 | 13.79%
CN(Cc1cncnc1)[C@H]1CN(C(=O)c2ccc[nH]2)[C@@H]2CCCO[C@@H]21 | -58.36%
Cn1cnc(S(=O)(=O)NCCCN2CCCCCC2)c1Cl | -99.75%
O=C(c1cc(-c2ccn(CC3CC3)n2)n2ccccc12)N1CCCO1 | -90.15%
COc1ccc2oc(C(C)NC(=O)NCc3noc(C)n3)c(C)c2c1 (stereo not drawn) | -10.38%
O=C(O)C(F)(F)F.O=C(O)C(F)(F)F.O=S1(=O)c2ccccc2C2(CCN(Cc3cccnc3)C2)N1CC1CC1 (stereo not drawn) | -8.635%
CN1CCCC1CCn1ccnc1-c1nc(-c2ccccc2)no1 (stereo not drawn) | 57.38%
